Source: PubChem BioAssay (NCI)
The panel holds about 83,000 compounds, 20% with a hit somewhere; the sample as a whole holds those more often.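 Growth was measured after 48 h exposure to one concentration of compound in 96-well plates. Values under 10 count as active.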 Calls of active or inactive are those of the source.

system: HL-60(TB) leukemia; experiment: NCI-60 one-dose screen, 48 h (100 = growth as untreated, 0 = no growth, -100 = all killed); conditions: 10 µM unless noted

Row | SMILES | growth
1 | c1ccc2cc(C[n+]3ccn(CCCCCCCn4cc[n+](Cc5ccc6ccccc6c5)c4)c3)ccc2c1 | 32.9% (inactive)
2 | CC(C)(C)OC(=O)CC1(O)CCCCC1 | 106% (inactive)
3 | COc1cc(N2C(=O)[C@H](Cl)C2c2ccc(SC)cc2)cc(OC)c1OC (stereo not given in full) | -36.1% (active)
4 | CCOc1nc(-c2ccccc2)cc2c(O)c(C(=O)N/N=C/c3ccc(N(C)C)cc3)[nH]c(=O)c12 | 111% (inactive)
5 | C=CCOC(=O)C1=C(C)N(CC)C(=O)NC1c1c(Cl)n(C)c2ccccc12 (stereo not given) | 99.2% (inactive)
6 | CC(C)(Sc1cc(C(C)(C)C)c(O)c(C(C)(C)C)c1)Sc1cc(C(C)(C)C)c(OC(=O)CCC(=O)O)c(C(C)(C)C)c1 | 56.1% (inactive)
7 | Cc1ccc(O)c(N)c1 | 115% (inactive)
8 | CC(=O)c1cccc(Nc2ncnc3ccc(NC(=O)c4ccco4)cc23)c1 | 122% (inactive)
9 | CCCC(OC(C)=O)c1ccc2c(c1)OCO2 (stereo not given) | 98.7% (inactive)
10 | O=c1nc(-c2ccccc2)c2cc(-c3ccc(N4CCOCC4)cc3)ccc2[nH]1 | 63.5% (inactive)
11 | COc1ccc(C2C(c3ccccc3)C(=O)N2c2cc(OC)c(OC)c(OC)c2)cc1I (stereo not given) | -31.6% (active)
12 | C=C(C)[C@@H]1CC[C@]2(C)[C@H](CC[C@@H]3[C@H]4[C@H]5OC[C@@]4(CCC5(C)C)CC[C@]32C)[C@@]1(C)CCCN | -4.66% (active)
13 | COc1cc(OC)c(/C=C/S(=O)(=O)Cc2cnc(OC)c(N)c2)c(OC)c1 | -39.5% (active)
14 | OC1(c2ccccc2)c2ccccc2N(c2ccccc2)c2ccc(Cl)cc21 (stereo not given) | -22.2% (active)
15 | O=C(O)CSc1ccc(NCc2oc(CO)cc(=O)c2O)cc1 | 69.3% (inactive)
16 | COc1cc(/C=C/C(=O)/C=C(/C=C/c2ccc(OC(C)=O)c(OC)c2)OB(F)F)ccc1OC(C)=O | 4.04% (active)
17 | Cc1cc(NCc2cc(Nc3ccnc4cc(Cl)ccc34)ccc2F)nc(N2CCOCC2)n1 | -52.7% (active)
18 | COc1c(C2CC(=O)Nc3c2cnn3Cc2ccco2)cc2c(c1OC)OCO2 (stereo not given) | -25.8% (active)
19 | Oc1ccccc1\C=N/N=C/C=C/c1ccccc1 | 38.5% (inactive)
20 | Cn1/c(=N/NC(N)=S)ccc2ccccc21 | 106% (inactive)
21 | NC1=CC(=O)C(=O)c2cccnc21 | 106% (inactive)
22 | COc1ccc(C(=O)/C=C/c2ccccn2)c(O)c1 | 23.4% (inactive)
23 | COc1ccc(-c2nc3sccn3c2-c2ccnc(NCCCNS(=O)(=O)c3ccc4ccccc4c3)n2)cc1 | 66.1% (inactive)
24 | COC(=O)CC/C(C)=N\Nc1ccc([N+](=O)[O-])cc1 | 24.5% (inactive)
25 | COc1ccc(NC(=S)NNc2ccc(-c3ccc(OC)c(OC)c3)nn2)cc1 | 98.9% (inactive)
